Reference: the supplement of paper PMC11732987, “Enantioselective OTUD7B fragment discovery through chemoproteomics screening and high-throughput optimisation” (Communications Chemistry, 2025)

Tests used:
Test in all cases: log2 ratio of Biotin-Ahx-Ub-VS probe labelling (fragment/DMSO); higher = less target engagement (more negative = stronger competition), active = hit call of the paper (q ≤ 0.05, log2 ratio ≤ -1)
Settings in all cases: compound concentration: 200 uM; treatment time: 3 h
USP34 = USP34 (UniProt Q70CQ2)
Sequence of USP34 (Q70CQ2 whole entry, the tested form may be a part): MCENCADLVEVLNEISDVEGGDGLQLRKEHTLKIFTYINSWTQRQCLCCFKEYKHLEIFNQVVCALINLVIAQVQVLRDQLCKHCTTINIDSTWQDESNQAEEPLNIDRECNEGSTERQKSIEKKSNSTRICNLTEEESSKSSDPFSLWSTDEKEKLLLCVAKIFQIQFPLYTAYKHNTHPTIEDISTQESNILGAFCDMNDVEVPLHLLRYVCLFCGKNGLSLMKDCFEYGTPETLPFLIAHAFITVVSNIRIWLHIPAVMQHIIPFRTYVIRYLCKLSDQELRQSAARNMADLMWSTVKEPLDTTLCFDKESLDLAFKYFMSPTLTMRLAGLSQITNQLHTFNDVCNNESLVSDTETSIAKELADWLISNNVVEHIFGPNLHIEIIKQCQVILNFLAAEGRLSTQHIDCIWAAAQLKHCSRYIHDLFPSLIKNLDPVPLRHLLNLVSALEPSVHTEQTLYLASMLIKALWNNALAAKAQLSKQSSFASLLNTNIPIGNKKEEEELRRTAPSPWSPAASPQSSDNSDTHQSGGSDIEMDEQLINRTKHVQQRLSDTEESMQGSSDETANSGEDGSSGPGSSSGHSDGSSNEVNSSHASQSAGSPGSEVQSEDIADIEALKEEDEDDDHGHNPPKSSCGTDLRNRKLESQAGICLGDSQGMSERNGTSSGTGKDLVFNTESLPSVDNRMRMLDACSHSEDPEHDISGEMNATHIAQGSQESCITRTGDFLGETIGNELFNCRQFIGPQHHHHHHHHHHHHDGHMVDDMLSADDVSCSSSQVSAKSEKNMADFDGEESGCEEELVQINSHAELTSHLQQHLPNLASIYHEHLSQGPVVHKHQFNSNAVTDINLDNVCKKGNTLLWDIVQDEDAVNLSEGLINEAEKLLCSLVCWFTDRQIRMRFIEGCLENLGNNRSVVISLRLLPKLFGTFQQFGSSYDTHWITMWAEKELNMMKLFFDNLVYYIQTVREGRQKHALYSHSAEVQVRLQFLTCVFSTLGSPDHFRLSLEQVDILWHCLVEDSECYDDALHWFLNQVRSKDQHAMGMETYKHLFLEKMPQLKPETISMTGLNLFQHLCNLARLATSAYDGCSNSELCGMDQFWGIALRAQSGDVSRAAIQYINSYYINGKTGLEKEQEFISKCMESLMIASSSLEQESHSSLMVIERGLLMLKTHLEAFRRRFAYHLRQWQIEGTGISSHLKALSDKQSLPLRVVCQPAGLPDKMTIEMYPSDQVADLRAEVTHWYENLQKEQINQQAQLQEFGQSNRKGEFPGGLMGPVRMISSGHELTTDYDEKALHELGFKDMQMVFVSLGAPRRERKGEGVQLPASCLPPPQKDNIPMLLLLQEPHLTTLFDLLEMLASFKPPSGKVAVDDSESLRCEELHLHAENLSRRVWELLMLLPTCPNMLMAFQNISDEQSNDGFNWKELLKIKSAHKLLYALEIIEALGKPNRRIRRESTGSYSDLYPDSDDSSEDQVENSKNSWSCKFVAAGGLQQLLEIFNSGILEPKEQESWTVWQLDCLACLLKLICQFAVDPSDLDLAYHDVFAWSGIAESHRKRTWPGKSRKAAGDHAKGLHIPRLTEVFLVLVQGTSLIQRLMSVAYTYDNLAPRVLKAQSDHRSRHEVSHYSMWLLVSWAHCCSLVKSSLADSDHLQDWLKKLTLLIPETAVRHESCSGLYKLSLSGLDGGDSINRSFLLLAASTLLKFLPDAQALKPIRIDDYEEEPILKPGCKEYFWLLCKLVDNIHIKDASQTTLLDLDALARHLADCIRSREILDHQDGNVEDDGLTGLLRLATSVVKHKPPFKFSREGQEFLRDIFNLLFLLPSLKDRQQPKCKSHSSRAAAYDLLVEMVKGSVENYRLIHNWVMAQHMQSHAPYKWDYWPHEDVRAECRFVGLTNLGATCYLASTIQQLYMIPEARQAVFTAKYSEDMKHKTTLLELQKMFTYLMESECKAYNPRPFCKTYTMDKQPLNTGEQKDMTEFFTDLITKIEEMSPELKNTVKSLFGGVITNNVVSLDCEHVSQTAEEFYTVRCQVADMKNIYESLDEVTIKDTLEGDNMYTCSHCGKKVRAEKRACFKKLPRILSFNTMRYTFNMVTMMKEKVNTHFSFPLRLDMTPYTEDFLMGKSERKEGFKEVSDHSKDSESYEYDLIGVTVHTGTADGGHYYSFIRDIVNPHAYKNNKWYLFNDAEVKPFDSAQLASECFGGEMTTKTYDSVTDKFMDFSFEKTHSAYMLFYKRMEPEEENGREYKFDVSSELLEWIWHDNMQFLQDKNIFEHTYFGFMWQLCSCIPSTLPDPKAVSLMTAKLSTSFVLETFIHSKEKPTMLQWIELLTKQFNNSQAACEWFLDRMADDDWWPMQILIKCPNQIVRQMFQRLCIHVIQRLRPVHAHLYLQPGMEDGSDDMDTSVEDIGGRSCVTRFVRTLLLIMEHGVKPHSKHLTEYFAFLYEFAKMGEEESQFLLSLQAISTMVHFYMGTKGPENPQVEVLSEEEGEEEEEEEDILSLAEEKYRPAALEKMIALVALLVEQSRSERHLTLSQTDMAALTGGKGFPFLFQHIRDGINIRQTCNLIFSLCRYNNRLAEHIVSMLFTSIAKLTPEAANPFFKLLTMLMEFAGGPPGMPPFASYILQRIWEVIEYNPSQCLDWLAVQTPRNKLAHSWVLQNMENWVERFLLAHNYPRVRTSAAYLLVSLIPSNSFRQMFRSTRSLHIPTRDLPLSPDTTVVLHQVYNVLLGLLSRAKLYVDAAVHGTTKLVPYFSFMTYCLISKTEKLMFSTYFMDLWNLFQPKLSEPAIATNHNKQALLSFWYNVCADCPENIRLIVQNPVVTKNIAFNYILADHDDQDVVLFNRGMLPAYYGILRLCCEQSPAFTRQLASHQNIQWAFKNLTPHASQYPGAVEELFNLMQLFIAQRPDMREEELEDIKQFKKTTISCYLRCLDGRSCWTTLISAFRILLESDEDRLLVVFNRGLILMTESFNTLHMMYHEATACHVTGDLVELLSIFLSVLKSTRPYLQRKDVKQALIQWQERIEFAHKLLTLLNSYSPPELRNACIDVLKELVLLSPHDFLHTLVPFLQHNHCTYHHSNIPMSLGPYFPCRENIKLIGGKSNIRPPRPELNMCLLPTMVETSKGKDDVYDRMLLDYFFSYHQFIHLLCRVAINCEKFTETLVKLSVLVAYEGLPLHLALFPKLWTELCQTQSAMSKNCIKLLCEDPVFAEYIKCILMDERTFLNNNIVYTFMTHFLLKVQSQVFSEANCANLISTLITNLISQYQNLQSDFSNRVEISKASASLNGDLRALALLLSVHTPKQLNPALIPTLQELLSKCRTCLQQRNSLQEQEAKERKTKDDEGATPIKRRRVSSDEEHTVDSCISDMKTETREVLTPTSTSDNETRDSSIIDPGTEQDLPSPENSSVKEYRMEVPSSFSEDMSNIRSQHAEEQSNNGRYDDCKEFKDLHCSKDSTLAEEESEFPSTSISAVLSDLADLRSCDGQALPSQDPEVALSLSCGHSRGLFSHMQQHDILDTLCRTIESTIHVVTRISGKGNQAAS
How it was run: (§1)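 Labelled DUBs were enriched with NeutrAvidin, digested with LysC and trypsin, and run by diaPASEF LC-MS/MS. The labelling used Biotin-Ahx-Ub-VS at 0.5 µM final for 1 h on HEK293T lysate (495 µg per sample) previously treated in triplicate with fragment at 200 µM or vehicle for 3 h. Values are average log2 fragment/vehicle ratios by unpaired t-test on global-median-normalised Spectronaut quantities of proteins with ≥2 unique peptides.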

USP36 = target: T1, USP36 (UniProt Q9P275)
T1 sequence (whole entry): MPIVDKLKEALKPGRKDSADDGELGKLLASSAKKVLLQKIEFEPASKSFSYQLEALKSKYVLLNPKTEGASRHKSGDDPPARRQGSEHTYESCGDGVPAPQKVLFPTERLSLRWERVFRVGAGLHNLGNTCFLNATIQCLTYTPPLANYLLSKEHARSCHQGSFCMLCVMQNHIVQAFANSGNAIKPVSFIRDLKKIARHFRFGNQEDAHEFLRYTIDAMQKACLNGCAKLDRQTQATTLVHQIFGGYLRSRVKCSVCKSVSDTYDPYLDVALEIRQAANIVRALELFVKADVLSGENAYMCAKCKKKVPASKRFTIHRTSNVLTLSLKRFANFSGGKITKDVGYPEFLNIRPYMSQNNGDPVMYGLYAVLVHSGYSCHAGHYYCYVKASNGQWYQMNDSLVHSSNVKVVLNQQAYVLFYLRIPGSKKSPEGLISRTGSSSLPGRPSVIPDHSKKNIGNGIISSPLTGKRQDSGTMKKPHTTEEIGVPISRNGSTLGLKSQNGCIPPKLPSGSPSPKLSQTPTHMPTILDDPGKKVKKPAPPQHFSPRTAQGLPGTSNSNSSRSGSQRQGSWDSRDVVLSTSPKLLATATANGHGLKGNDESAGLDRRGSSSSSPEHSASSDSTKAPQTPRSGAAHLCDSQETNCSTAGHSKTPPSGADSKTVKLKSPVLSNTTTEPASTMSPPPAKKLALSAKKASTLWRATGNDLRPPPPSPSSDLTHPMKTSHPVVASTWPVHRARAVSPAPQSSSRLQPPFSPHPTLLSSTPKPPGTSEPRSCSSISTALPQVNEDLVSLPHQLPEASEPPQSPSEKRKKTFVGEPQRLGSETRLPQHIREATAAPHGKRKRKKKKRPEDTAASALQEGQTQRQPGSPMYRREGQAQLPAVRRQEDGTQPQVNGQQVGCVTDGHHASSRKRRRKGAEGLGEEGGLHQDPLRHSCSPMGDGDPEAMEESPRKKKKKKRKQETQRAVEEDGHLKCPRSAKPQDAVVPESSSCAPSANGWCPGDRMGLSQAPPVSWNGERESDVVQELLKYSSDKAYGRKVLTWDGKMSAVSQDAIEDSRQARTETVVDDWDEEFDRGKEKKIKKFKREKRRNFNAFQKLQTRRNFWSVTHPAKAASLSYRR
How it was run: as §1

USP38 = target: T2, USP38 (UniProt Q8NB14)
T2 sequence (whole entry): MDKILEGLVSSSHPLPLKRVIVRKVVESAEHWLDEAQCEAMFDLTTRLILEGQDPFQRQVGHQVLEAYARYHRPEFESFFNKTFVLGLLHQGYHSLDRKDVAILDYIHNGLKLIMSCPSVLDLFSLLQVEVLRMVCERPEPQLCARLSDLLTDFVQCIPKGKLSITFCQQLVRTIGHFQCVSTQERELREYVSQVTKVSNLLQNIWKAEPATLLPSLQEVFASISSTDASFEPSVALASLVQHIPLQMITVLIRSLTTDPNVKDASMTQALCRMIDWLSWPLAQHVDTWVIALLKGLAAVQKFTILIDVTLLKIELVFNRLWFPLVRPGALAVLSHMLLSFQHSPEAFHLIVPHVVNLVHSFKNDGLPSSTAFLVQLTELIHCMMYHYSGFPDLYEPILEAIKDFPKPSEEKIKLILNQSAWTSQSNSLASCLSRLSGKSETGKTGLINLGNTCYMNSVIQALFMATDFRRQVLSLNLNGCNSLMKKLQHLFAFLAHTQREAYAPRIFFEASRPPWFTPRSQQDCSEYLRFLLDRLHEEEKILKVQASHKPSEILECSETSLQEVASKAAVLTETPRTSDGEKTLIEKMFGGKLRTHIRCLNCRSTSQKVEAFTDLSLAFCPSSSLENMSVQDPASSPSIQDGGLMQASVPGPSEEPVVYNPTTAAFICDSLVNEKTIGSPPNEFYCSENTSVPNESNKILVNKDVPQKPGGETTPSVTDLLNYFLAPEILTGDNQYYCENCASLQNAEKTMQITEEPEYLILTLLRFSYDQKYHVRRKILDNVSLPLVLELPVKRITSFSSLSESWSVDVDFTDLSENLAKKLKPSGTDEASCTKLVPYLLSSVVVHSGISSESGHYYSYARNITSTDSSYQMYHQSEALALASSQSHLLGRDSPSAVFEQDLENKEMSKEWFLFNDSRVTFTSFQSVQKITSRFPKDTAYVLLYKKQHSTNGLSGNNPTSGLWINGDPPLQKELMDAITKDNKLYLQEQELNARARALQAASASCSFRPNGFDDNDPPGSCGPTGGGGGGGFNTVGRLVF
How it was run: as §1

USP39 = target: T3, USP39 (UniProt Q53GS9)
T3 sequence (whole entry): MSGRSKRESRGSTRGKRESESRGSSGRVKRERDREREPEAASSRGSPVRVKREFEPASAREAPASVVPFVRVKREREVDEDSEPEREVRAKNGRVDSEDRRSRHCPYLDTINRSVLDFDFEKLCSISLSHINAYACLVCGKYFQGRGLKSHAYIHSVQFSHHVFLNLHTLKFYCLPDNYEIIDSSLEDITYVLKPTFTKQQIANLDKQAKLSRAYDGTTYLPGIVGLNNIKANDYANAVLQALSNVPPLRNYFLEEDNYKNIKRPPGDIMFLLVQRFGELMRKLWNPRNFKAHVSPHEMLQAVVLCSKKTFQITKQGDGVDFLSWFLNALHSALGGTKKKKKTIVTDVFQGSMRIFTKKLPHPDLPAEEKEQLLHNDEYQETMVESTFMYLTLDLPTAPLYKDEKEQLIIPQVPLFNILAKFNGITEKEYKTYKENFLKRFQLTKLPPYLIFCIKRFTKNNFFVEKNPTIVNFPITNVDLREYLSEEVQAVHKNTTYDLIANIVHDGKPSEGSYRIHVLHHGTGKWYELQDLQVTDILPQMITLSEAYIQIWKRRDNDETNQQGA
How it was run: as §1

USP4 = target: T4, USP4 (UniProt Q13107)
T4 sequence (whole entry): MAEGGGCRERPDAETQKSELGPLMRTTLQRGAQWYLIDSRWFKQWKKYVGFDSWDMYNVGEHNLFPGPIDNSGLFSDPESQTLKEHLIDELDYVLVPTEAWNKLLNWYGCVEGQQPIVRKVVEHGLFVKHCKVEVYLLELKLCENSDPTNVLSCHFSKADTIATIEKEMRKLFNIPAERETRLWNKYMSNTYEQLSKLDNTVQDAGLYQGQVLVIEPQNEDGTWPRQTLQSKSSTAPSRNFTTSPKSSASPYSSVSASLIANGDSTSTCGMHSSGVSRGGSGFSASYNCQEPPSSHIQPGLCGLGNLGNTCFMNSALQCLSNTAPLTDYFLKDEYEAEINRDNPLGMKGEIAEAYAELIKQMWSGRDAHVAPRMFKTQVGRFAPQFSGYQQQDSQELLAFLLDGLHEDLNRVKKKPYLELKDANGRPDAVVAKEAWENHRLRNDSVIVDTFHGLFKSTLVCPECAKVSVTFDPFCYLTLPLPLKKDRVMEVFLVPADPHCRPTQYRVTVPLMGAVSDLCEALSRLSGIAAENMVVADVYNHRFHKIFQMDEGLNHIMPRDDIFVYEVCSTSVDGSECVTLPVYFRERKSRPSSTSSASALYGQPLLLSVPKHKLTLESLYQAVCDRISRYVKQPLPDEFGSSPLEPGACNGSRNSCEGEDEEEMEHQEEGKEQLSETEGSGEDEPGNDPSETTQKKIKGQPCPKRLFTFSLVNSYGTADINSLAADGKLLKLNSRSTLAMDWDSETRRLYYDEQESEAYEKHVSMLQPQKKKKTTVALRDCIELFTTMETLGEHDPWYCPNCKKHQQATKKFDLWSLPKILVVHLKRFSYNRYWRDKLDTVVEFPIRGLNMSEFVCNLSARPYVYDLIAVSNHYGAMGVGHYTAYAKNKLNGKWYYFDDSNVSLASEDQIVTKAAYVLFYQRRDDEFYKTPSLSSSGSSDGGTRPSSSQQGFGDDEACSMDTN
How it was run: as §1

Measured: log2 ratio of Biotin-Ahx-Ub-VS probe labelling

CCCn1nccc1NC(=O)CCl
inactive: USP34 -0.0454 | USP36 -0.015 | USP38 -0.241 | USP39 -0.211 | USP4 -0.159
